According to PubChem BioAssay (Tox21):
Active and inactive are the calls of the source. The call rests on the fitted dose curve; in most records, active means well fitted curve in the direction sought with a large enough effect in the repeat runs; inconclusive means weak or mixed curves; inactive means flat fitted curve, though single readings scatter.

Experiment: qHTS assay to test for compound auto fluorescence at 535 nm (green) in HepG2 cell free culture (AID 720686)
Details: Cell-free medium, green autofluorescence 485/535 nm; series mostly up to 91.3 µM
Text: U.S. Tox21 Program National Center for Advancing Translational Sciences [NCATS] NIH Chemical Genomics Center [NCGC] U.S. Environmental Protection Agency [EPA] National Institutes of Environmental Health Sciences [NIEHS] National Toxicology Program [NTP] U.S. Food and Drug Administration [FDA] Tox21 Assay Overview: Compound auto fluorescence often interferes with screening of the compound library against various biological targets and signaling pathways. Some of these compounds may have fluorophoric properties. Such properties may interfere with the assay outputs resulting in false positives and/or negatives. To decrease such complications and ensure the compound activities are relevant in terms of biological response, the Tox21 10K compound library was screened for auto fluorescence. From the fluorophores used as reporter signals in our screening assays, the auto fluorescence equivalencies of compounds against three fluorophores have been evaluated: Triamterene, Fluorescein and Rose Bengal sodium for blue, green and red fluorescence, respectively. The fluorescence intensities were measured using Excitation/Emission wavelengths at 405/460nm, 485/535nm and 540/590nm for blue, green and red labels, respectively. This assay includes the green fluorescence data.
Tox21 Assay Protocol Summary: 5 uL of culture medium (MEM containing 10% FBS) per well was dispensed into black wall/clear bottom 1536-well plates using a Multidrop Combi Dispenser (ThermoFisher Scientific, Waltham, MA). After 23 nL compound or DMSO vehicle was transferred into assay plate by a pintool work station (Kalypsys, San Diego, CA), fluorescence intensities in the assay plates were measured by an Envision (PerkinElmer, Shelton, CT) plate reader using three labels for measuring blue, green and red fluorescence at […] 460, 535 and 590nm respectively.
On the % scale 0 is the no-effect control and ±100 the full control effect.

Row | Structure (SMILES) | outcome | fluorescence, % of fluorescein control
1 | CC1(C)C(=O)N(Cl)C(=O)N1Br | inactive | 
2 | O=C(O)[C@@H]1CSCN1 | inactive | 
3 | CC(C)=CCCC(C)CCOC=O (stereo not given) | inactive | 
4 | CCN(CC)C(=O)N(CC)CC | inactive | 
5 | CCCCCCCCCC/C=C/C#N | inactive | 
6 | O=C(Cl)c1cccc([N+](=O)[O-])c1 | inactive | 
7 | Cc1c(C(=O)NCCO)[n+](=O)c2ccccc2n1[O-] | inactive | 
8 | CCCNC(C)C(=O)Nc1c(C)csc1C(=O)OC (stereo not given) |  | 0.063% [at 18.6 µM] (inactive)
9 | CNCCC(Oc1ccccc1OC)c1ccccc1 (stereo not given) | inactive | 
10 | FC(F)(F)C(F)(F)C(F)(F)C(F)(F)C(F)(F)C(F)(F)C(F)(F)C(F)(F)Br | inactive | 
11 | CC1=C(O)C(=O)OC1C (stereo not given) | inactive | 
12 | CC(C)(C)c1ccc(OC(=O)c2ccccc2O)cc1 | inactive | 
13 | CCC/C=C/CO | inactive | 
14 | NC(Cc1ccc(F)cc1)C(=O)O (stereo not given) |  | -0.0064% [at 3.72 µM] (inactive)
15 | CCOC(=O)NCCC[Si](OCC)(OCC)OCC | inactive | 
16 | Cc1cc(NS(=O)(=O)c2ccc(N)cc2)nc(C)n1 | inactive | 
17 | CCCCCCCCCC#N | inactive | 
18 | CN(CCCN1c2ccccc2CCc2ccccc21)CC(=O)c1ccc(Cl)cc1 | inactive | 
19 | CN(C)C(=O)NC1(c2ccccc2)CCN(CCC[C@]2(c3ccc(Cl)c(Cl)c3)CCCN(C(=O)c3ccccc3)C2)CC1 |  | 0.0302% [at 18.6 µM] (inactive)
20 | O=c1[nH]cnc2c1ncn2[C@@H]1O[C@H](CO)[C@@H](O)[C@H]1O | inactive | 

Row | Structure (SMILES) | outcome | fluorescence, % of fluorescein control
21 | COc1ccc2nc(NC(=O)Nc3ccccc3)sc2c1 | inactive | 
22 | CCN[C@H]1CN(CCCOC)S(=O)(=O)c2sc(S(N)(=O)=O)cc21 |  | 0.0136% [at 18.6 µM] (inactive)
23 | C[C@]12C(=O)OC(=O)[C@H]1[C@H]1C=C[C@@H]2C1 | inactive | 
24 | CC1=CC(=O)CC(C)(C)C1=O | inactive | 
25 | c1ccc(CN(CC2=NCCN2)c2ccccc2)cc1 | inactive | 
26 | CCOC(=O)c1ccccc1O | inactive | 
27 | CCOC(=O)C(Br)c1ccccc1 (stereo not given) | inactive | 
28 | NCCC(O)(P(=O)(O)O)P(=O)(O)O | inactive | 
29 | CC(C)O | inactive | 
30 | Cc1cc(S(=O)(=O)O)c(N)cc1Cl | inactive | 
31 | CCN(O)CC | inactive | 
32 | CCOC(=O)CS | inactive | 
33 | COC(=O)c1ccc2cc(C(=O)OC)ccc2c1 |  | -0.0122% [at 18.6 µM] (inactive)
34 | C[C@@H]1CN(c2c(F)c(F)c3c(=O)c(C(=O)O)cn(C4CC4)c3c2F)C[C@H](C)N1 | inactive | 
35 | CN1CCN(c2c(F)cc3c(=O)c(C(=O)O)cn4c3c2SCC4)CC1 | inactive | 
36 | OC[C@H]1O[C@@H](O[C@H]2[C@H](O)[C@@H](O)[C@H](O)O[C@@H]2CO)[C@H](O)[C@@H](O)[C@H]1O | inactive | 
37 | C=C(C)C(=O)OCCOP(=O)(O)O | inactive | 
38 | C=O | inactive | 
39 | O=[N+]([O-])c1nccn1CO[C@@H](CO)[C@H](O)CO | inactive | 
40 | CS(=O)(=O)c1ccc([C@@H](O)[C@@H](CF)NC(=O)C(Cl)Cl)cc1 |  | -0.0102% [at 18.6 µM] (inactive)
